Bioassay records from PubChem BioAssay.
Rows were chosen to be rich in hits. Some 2.7% of all compounds tested hit in one or more screens of this group.
TMEM16A act – mouse TMEM16A channel activation, primary screen; Q8BHY3; HEK293 TMEM16A/YFP-H148Q/I152L, iodide quench fluorescence; hits give low values; B-score at 10 µM; 340,000 tested, 0.3% active; AID 623877;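 active = fluorescence-ratio B-score plate-corrected deviation score at least 3 library SD below zero, with starting fluorescence score within 5 deviations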;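 also: channel opened by trigger with iodide after compound preincubation; score built on the fluorescence ratio of max minus min over baseline; more negative score means more quench and so TMEM16A activation or potentiation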
PP1 counter – blocks human PP1-alpha phosphatase, a PP5 counter-screen | inhibition, % at 6.7 µM | purified PP1alpha, OMFP fluorescence | P62136 | 320,000 tested, 0.9% active;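 active = inhibition above the mean inhibition of all tested compounds plus 3 SD, computed separately for each screening campaign, cut at about 15% in these data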
PP5 inh – blocks human protein phosphatase 5 activity. purified PP5c, OMFP substrate fluorescence. 320,000 tested, 0.18% active. inhibition, % at 6.7 µM;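 active = inhibition above the campaign's mean inhibition across all tested compounds plus 3 SD, cut at about 9.5% in these data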;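 also: 0% = DMSO only and 100% = 100 µM cantharidin control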
DNA FID counter – fluorescent intercalator displacement, NS3 helicase counter-screen; DNA fluorescent intercalator displacement, fluorescence; inhibition, % at 7.9 µM; 290,000 tested, 0.17% active; in the data active = inhibition above about 37%;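 also: 0% = vehicle and 100% = reference compound; higher means more ethidium bromide displaced from hairpin DNA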
PREPL inhibitor – inhibitors of human prolyl oligopeptidase-like enzyme PREPL; inhibition, % at 5.96 µM; recombinant PREPL, fluorescence polarization activity-based probe; 320,000 tested, 0.68% active; Q4J6C6; in the data active = inhibition above about 43%;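 also: 0% = enzyme with DMSO and 100% = wells lacking enzyme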
Target sequence (Q4J6C6 whole entry, looked up): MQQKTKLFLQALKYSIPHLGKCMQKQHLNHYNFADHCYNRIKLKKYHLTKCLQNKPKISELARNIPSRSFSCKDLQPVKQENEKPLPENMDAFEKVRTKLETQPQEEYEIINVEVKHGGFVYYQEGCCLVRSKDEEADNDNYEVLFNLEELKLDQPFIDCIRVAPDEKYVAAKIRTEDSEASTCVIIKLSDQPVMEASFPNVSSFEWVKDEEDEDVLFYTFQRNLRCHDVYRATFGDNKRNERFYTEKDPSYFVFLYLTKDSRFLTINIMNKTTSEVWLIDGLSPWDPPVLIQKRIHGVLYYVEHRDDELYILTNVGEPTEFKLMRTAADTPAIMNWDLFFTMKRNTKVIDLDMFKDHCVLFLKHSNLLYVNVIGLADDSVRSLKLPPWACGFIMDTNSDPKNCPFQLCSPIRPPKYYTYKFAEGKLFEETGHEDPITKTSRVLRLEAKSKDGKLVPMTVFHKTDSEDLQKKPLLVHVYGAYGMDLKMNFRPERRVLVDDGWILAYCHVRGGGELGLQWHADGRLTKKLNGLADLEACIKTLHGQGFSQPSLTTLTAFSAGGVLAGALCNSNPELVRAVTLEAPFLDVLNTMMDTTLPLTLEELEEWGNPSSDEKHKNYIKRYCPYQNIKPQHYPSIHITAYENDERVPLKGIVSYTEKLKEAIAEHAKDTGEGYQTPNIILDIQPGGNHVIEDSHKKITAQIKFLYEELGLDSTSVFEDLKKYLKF
TMEM16A inh – mouse TMEM16A channel inhibition, primary screen | Q8BHY3 | HEK293 TMEM16A/YFP iodide influx fluorescence, ionomycin | normalized B-score (activity score, 25-100; higher = stronger inhibition) at 10 µM | 310,000 tested, 1.2% active | AID 588511;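 active = ratio plate-corrected score three or more library SD toward inhibition, starting fluorescence score within five deviations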;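 also: score derived from kinetic fluorescence span divided by baseline fluorescence per well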
TMEM16A reconf – re-confirmation of mouse TMEM16A chloride channel inhibitors. shares compounds with TMEM16A inh. HEK293 TMEM16A/YFP-H148Q, iodide quench fluorescence; ionomycin added to raise cell calcium. inhibition, % at 10 µM. 2,300 tested, 39% active;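 active = mean duplicate percent inhibition, scaled so buffer wells are 0 and the reference blocker 100, over three buffer SD above buffer mean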
TMEM16A Ca cntr – counter-screen for TMEM16A inhibitors: effect on calcium mobilization. calcium response (% of ionomycin), % at 10 µM. shares compounds with TMEM16A inh. 2,300 tested, 2% active. AID 652231. TMEM16A/YFP HEK293, Fluo4 calcium mobilization;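 active = duplicate-averaged calcium signal over 20% of the ionomycin maximum, relative to buffer baseline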;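 also: each well's signal is peak minus trough fluorescence divided by its pre-addition baseline; 0% = buffer wells and 100% = ionomycin wells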
Parental YFP cnt – counter-screen for TMEM16A inhibitors: effect in parental YFP-HEK293 cells. shares compounds with TMEM16A inh. iodide YFP quench, ionomycin. YFP ratio F(max-min)/F0 at 10 µM. 2,300 tested, under 10 active. AID 652233;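 active = yellow fluorescent protein signal ratio exceeding the buffer control mean by over 5 SD of those controls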;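 also: ratio is mean of duplicate wells from kinetic YFP trace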
ClC-1 inh – selectivity of TMEM16A inhibitors: inhibition of rat ClC-1 chloride channel | ratio percent, % at 10 µM | CHO ClC-1-YFP, iodide influx fluorescence quench; iodide control reads 0, buffer control 100 | shares compounds with TMEM16A inh | 2,300 tested, under 10 active;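 active = duplicate-mean ratio percent above the mean of iodide-only control wells, which defines zero, plus 5 of their SD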;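 also: higher percent means stronger block of ClC-1 iodide influx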
* hit, by the source's call; i = inactive; x = no result shown; ! = not confirmed by another sample.

SMILES | TMEM16A act | PP1 counter | PP5 inh | DNA FID counter | PREPL inhibitor | TMEM16A inh | TMEM16A reconf | TMEM16A Ca cntr | Parental YFP cnt | ClC-1 inh
CCOC(=O)CSc1nnc(CNc2ccc(Cl)cc2)n1-c1ccccc1 | i | -1.2 | 1.3 | -24.3 | 8.2 | i | x | x | x | x
CC(C)(C)c1ccc(OCc2ccc(C(=O)NCc3cccnc3)o2)cc1 | i | 2.1 | 4.8 | -26.5 | -17.3 | 100* | i | i | -1.07 | -15.5
Cc1cc(C)c(S(=O)(=O)/N=C2\C=C(Nc3ccc(C(=O)O)cc3)C(=O)c3ccccc32)c(C)c1 | i | 7.5 | 6.3 | 1.6 | 32.9 | 25* | 26.0%* | i | -1.18 | -30.0
O=C(c1ccco1)N1CCN(CC(O)COc2ccc3oc4ccccc4c3c2)CC1 (stereo not drawn) | i | 2.4 | 3.3 | -19.1 | -20.3 | 25* | 21.0%* | i | -1.08 | 0.5
Cc1ccc(S(=O)(=O)NCCC(c2ccccc2)c2ccco2)cc1 (stereo not drawn) | i | 0.9 | 1.4 | -20.5 | -5.7 | i | x | x | x | x
Cc1ccc2nc(C)c(CN3CCN(c4ccc([N+](=O)[O-])cc4Cl)CC3)n2c1 | i | -1.7 | 2.4 | 4.2 | 22.6 | 25* | 18.5%* | i | -0.902 | -13.5
CC(C)CCOc1cccc(OCC(=O)Nc2ccncc2)c1 | i | 8.4 | 1.0 | -8.7 | -4.2 | 25* | 17.0%* | i | -1.23 | -8.5
CCCC/C(C)=N\NC(=O)CNS(=O)(=O)c1ccc([N+](=O)[O-])cc1 | i | -2.5 | -0.3 | -2.9 | 9.6 | 25* | i | i | -0.934 | 1.5
COc1ccc(CN2C(=O)c3ccccc3C(/C=N\OCc3ccc(C)cc3)C2=O)cc1 (stereo not drawn) | i | 13.3 | 4.1 | -2.0 | -4.3 | i | 26.0%* | i | -1.25 | -6.5
Cc1cc(C(=O)CSc2nnc(-c3ccc(Cl)cc3)n2C)c(C)n1CC1CCCO1 (stereo not drawn) | i | 1.0 | -0.8 | -32.3 | 19.7 | i | x | x | x | x
CC(C)CNC(=O)N1c2ccccc2Sc2ccccc21 | i | -2.3 | 1.8 | -18.5 | 14.0 | i | x | x | x | x
COc1cc(/C=C2\CC/C(=C\c3cc(OC)c(O)c(OC)c3)C2=O)cc(OC)c1O | i | 1.4 | 1.2 | -17.7 | 25.9 | i | x | x | x | x
CCOC(=O)c1c(C)n(CC(COC(C)=O)OC(C)=O)c2ccc(OC(C)=O)cc12 (stereo not drawn) | i | 2.4 | 0.6 | -27.3 | -1.2 | 25* | i | i | -1.18 | -15.5
CCN(CC)C(=O)CSc1nnc(COc2ccccc2)n1CC | i | 4.0 | 2.3 | -16.9 | -2.4 | 25* | i | i | -0.942 | -10.5
O=c1c2cc(Br)ccc2nc(-c2ccc(Cl)cc2)n1O | i | 0.0 | -1.3 | -13.8 | 4.1 | 25* | 39.0%* | 110.0%* | -0.875 | -5.5
COc1ccc(S(=O)(=O)NC2CCCC2)cc1C(N)=O | i | x | x | -2.2 | x | i | x | x | x | x
CO/N=C/C(C#N)c1ncc(C(F)(F)F)cc1Cl (stereo not drawn) | i | -8.9 | 1.5 | -2.7 | 4.9 | 25* | 16.5%* | i | -0.838 | -7.5
Cc1cc(C)c(S(=O)(=O)N2CCN(C(=O)C(C)Cn3nc(C)nc3C)CC2)c(C)c1 (stereo not drawn) | i | 0.0 | 4.6 | -24.6 | -0.5 | i | x | x | x | x
CCc1cc(-c2[nH]ncc2-c2ccc3c(c2)OCO3)c(O)cc1O | i | 3.3 | 9.3 | -6.2 | 9.0 | 100* | 51.5%* | i | -1.25 | -10.5
CCOC(=O)c1ccc(COc2ccc(C(C)C)cc2)o1 | i | -2.5 | -1.2 | -5.0 | -2.9 | i | x | x | x | x
COc1cccc(CN(C)CC(=O)Nc2sc3c(c2C#N)CCC3)c1OC | i | -1.9 | 0.2 | -18.2 | 1.4 | i | x | x | x | x
O=C(NNS(=O)(=O)c1ccccc1)c1cccc([N+](=O)[O-])c1 | i | 7.5 | 0.6 | -1.9 | -3.6 | i | x | x | x | x
O=C(CCCN1C(=O)c2ccccc2C1=O)N1CCc2ccccc2C1 | i | 2.1 | -0.9 | -15.9 | -16.4 | 25* | i | i | -1.08 | -4.0
Cc1cccc(C(=O)Nc2sc(-c3ccccc3)cc2C(=O)O)c1 | i | 0.4 | 8.0 | 22.1 | 15.4 | 25* | i | i | -0.85 | -0.5
COC(=O)c1ccc(NC(=O)CCN2CCCCC2)cc1 | i | -2.6 | -1.4 | 7.8 | -3.9 | 25*! | i | i | -0.887 | -22.0
SMILES | TMEM16A act | PP1 counter | PP5 inh | DNA FID counter | PREPL inhibitor | TMEM16A inh | TMEM16A reconf | TMEM16A Ca cntr | Parental YFP cnt | ClC-1 inh
CCN(Cc1nc2ccccc2c(=O)[nH]1)Cc1nc2ccsc2c(=O)[nH]1 | i | 1.4 | 0.8 | -2.1 | -3.5 | i | x | x | x | x
CCOC(=O)c1c(NS(=O)(=O)Cc2ccccc2)sc2c1CCCC2 | i | 2.2 | -1.6 | -21.7 | 12.7 | i | x | x | x | x
COc1ccc(NC(=O)N2CCCCCC2)cc1OC | i | -2.1 | 1.0 | -3.6 | 3.5 | i | x | x | x | x
Cc1cccc(C)c1N(CC(=O)NC1CCCCC1)C(=O)c1csnn1 | i | 8.1 | -4.5 | -25.3 | 6.8 | i | x | x | x | x
O=C(NCc1cn2ccccc2n1)C1CCC(=O)N(Cc2ccccc2F)C1 (stereo not drawn) | i | 6.9 | 0.5 | -6.8 | 11.0 | i | x | x | x | x
CC(C)CN(C(=O)C(c1ccccc1)c1ccccc1)c1c(N)n(CC(C)C)c(=O)[nH]c1=O | i | -4.0 | 1.0 | -17.7 | 5.0 | i | x | x | x | x
O=C(NCCSCc1ccco1)Nc1cc(Cl)cc(Cl)c1 | i | 3.6 | -0.7 | -0.4 | -23.5 | 100* | 33.5%* | i | -0.963 | -20.5
CC(C)(C)NC1=CC(=O)OC12CCCCC2 | i | -4.1 | -1.3 | 0.3 | 11.3 | i | i | i | -0.896 | -0.5
Cc1cc(=O)n2[nH]c(=O)c(N=Nc3ccccc3)c2[nH]1 | i | 1.8 | 2.0 | 2.3 | 3.6 | i | x | x | x | x
O=C(Nc1nc(-c2ccccn2)cs1)c1ccc([N+](=O)[O-])o1 | i | 10.9 | 2.1 | -16.0 | -3.8 | i | x | x | x | x
NS(=O)(=O)c1ccc(CCNC(=O)c2cc([N+](=O)[O-])ccc2N2CCOCC2)cc1 | i | -3.5 | -1.9 | x | 0.0 | x | x | x | x | x
O=C(c1ccco1)N1CCN(S(=O)(=O)c2ccc3[nH]c(=O)oc3c2)CC1 | i | -2.6 | 0.8 | -5.4 | -1.3 | i | x | x | x | x
